ASK1 inh = inhibitors of human ASK1 kinase; AlphaScreen MKK6 phosphorylation by ASK1, luminescence; inhibition, % at 7.44 µM; hit rate 0.99% among 22,000; AID 1159602; in the data active means inhibition above about 35%;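 further: 0% = median of compound wells and 100% = no enzyme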
ULK1 primary = blocks human autophagy kinase ULK1. AID 1259251. inhibition, % at 5.96 µM. O75385. AlphaScreen Atg13 phosphorylation by ULK1, luminescence. hit rate 1.9% among 30,000; in the data active means inhibition above about 43%;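 further: 0% = median of compound wells and 100% = no enzyme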
TruHits interf = counter-screen for ASK1 inhibitors: AlphaScreen optical interference; AlphaScreen TruHits beads, signal interference counterscreen; hit rate 20% among 220; IC50, µM; shares compounds with ASK1 inh;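 active means IC50 of 10 µM or lower in the counterscreen; inactive means IC50 above 10 µM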;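 further: loss of AlphaScreen light from TruHits beads alone with no ASK1 enzyme present; potency of signal reduction so a low IC50 flags an assay artifact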
An asterisk follows results filed as active; i = inactive; · = not tested or not shown; ! = a repeat was not active. Rows were chosen to be rich in hits. Some 2.4% of all compounds tested hit in one or more screens of this group.

SMILES	ASK1 inh	ULK1 primary	TruHits interf
O=C(NCc1ccccc1)c1ccccc1Nc1ccnc(Nc2ccc(N3CCOCC3)cc2)c1	13	2	·
CCCNc1nc(N2CCN(c3ccccn3)CC2)nc2c1ncn2C(C)C	15	-4	·
COc1ccc(CCNc2nc(Nc3cccc(N(C)C)c3)nc3c2ncn3C(C)C)cc1	37*	9	>20
CC(C)n1c(-c2cccc(N)c2)nc2c(Nc3ccccc3)ncnc21	-9	-17	·
CC(=O)OC[C@H]1O[C@@H](OC(C)=O)[C@H](OC(C)=O)[C@@H]1OC(C)=O	·	-3	·
OCC1CCCN1c1nc(Nc2ccccc2)c2[nH]cnc2n1 (centres undefined)	-5	14	·
O=C1/C(=C\c2cccs2)N2CCC1CC2	·	10	·
COc1ccc(CCNc2nc(Nc3ccc(N4CCOCC4)cc3)nc3c2ncn3C(C)C)cc1	25	-4	·
Nc1cccc(-c2nc3ncnc(Nc4ccc(N5CCOCC5)cc4)c3[nH]2)c1	36*	6	>18
Cc1cc(NCc2cccc(C(F)(F)F)c2)nc(Nc2ccc(N3CCOCC3)cc2)n1	40*!	-9	4.6*
Cc1cnc(-c2cccc(N)c2)nc1Nc1ccc(N2CCOCC2)cc1	51*	-10	>18
Cc1cc(NCc2cccc(C(F)(F)F)c2)nc(Nc2cccc(N(C)C)c2)n1	40*	-6	i
c1cnc2ccc(Nc3nc(Nc4ccc(N5CCOCC5)cc4)c4[nH]cnc4n3)cc2c1	41*	-12	>20
Cc1cc(NCc2ccccc2)nc(-c2c(C)noc2C)n1	-4	-10	·
O=C([C@H](O)c1ccccc1)N1CCC(Nc2ccc3[nH]ncc3c2)CC1	1	0	·
COc1cc(NC(=O)c2ccnc(-c3ccc(C(=O)NC4CC4)cc3)c2)cc(OC)c1OC	2	2	·
COc1cc2nc(-c3ccc(N4CCOCC4)nc3)nc(Nc3cc(OC)c(OC)c(OC)c3)c2cc1OC	1	-5	·
COc1ccc(CCNc2nc(Nc3ccc(N4CCOCC4)cc3)nc3c2ncn3-c2ccccc2)cc1	37*	12	i
Cn1c(Nc2nc(NC3CCN(Cc4ccccc4)CC3)c3ncn(-c4ccccc4)c3n2)nc2ccccc21	-10	23	·
Cc1nc(C)n(-c2ccc(Nc3nccc(-c4cc(F)cc(-c5cn[nH]c5C)c4)n3)cc2)n1	36*	0	>19
CN(C)c1cccc(Nc2nccc(NCc3cccc(C(F)(F)F)c3)n2)c1	43*	-1	>16
Cc1nn(C)c(C)c1-c1nc(NCc2cccc(C(F)(F)F)c2)c2ncn(-c3ccccc3)c2n1	-18	-10	·
CCCNc1nc(Nc2ccncn2)nc2c1ncn2C1CCCCC1	-30	16	·
CC(C)n1cnc2c(NCCN3CCOCC3)nc(NCc3cccnc3)nc21	-4	14	·
Cc1ccc(C(N)C(=O)N2CCC(Nc3ccc4[nH]ncc4c3)CC2)cc1 (centres undefined)	-10	0	·
SMILES	ASK1 inh	ULK1 primary	TruHits interf
Cn1cc(-c2ccc3cnc(Nc4ccc(-n5cnc(N6CCOCC6)n5)cc4)nc3c2C(F)(F)F)cn1	-74	33	·
CC(C)n1cnc2c(NCCO)nc(Nc3ccccn3)nc21	-8	9	·
c1cc(Nc2ccc(N3CCOCC3)cc2)cc(Nc2ccc(N3CCOCC3)cc2)n1	29	6	·
CC(C)n1cnc2c(Nc3ccc(N4CCOCC4)cc3)nc(Nc3ncccn3)nc21	-13	16	·
COc1nc(N)nc(-c2c(C)nn(C)c2C)n1	-3	5	·
c1ccc(-n2cnc3c(NCc4cccnc4)nc(Nc4cccnc4)nc32)cc1	-10	25	·
COc1ccc(CCNc2nc(Nc3ccc(N4CCOCC4)cc3)nc3c2ncn3-c2ccsc2)cc1	37*	15	7.4*
CCNc1nc(Nc2cc(OC)c(OC)c(OC)c2)c2[nH]cnc2n1	8	13	·
Cc1cc(NCc2ccccc2)nc(Nc2ccc(N3CCOCC3)cc2)n1	24	11	·
c1ccc(N2CCN(c3nc(Nc4ccc(N5CCOCC5)cc4)c4ncn(C5CCCCC5)c4n3)CC2)nc1	44*	64*	>23
O=C(NCCOc1ccccc1)c1ccc2nc(N3CCN(c4ccccn4)CC3)sc2c1	6	1	·
c1ccc(CN2CCC(Nc3nc(N4CCOCC4)nc4nc[nH]c34)CC2)cc1	1	-18	·
CC(C)n1cnc2c(NC3CC3)nc(N3CCN(c4ccccn4)CC3)nc21	43*	14	>22
COc1cc2nc(Nc3cccc(N(C)C)c3)nc(NCc3cccc(C(F)(F)F)c3)c2cc1OC	38*	-15	i
Cc1cccc(CN2CCc3c(O)cccc3C2=O)c1	·	8	·
